This note sets out measurements from PubChem BioAssay (Tox21).

Structures are written as SMILES. A number with no mark means an inactive call. Records with an inconclusive call do not appear. Activity calls are given as the source filed them. Unless noted, calls follow the shape of the dose curve; as a rule, active = well fitted curve in the direction sought with a large enough effect in the repeat runs; inconclusive = weak or mixed curves; inactive = no such curve, though single readings can be large; an effect the other way counts as inactive or inconclusive.

The target in assay [1] is Thyrotropin-releasing hormone receptor (Homo sapiens) (UniProt P34981). As to the kind of experiment: qHTS assay to identify small molecule agonists of the thyrotropin-releasing hormone receptor (TRHR) signaling pathway (AID 1346891; calls by dose curve;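 also: HEK293 cells expressing TRHR with calcium dye readout; series mostly up to about 58 µM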). The method in brief: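 Agonist-mode calcium mobilisation screen: TRHR-transfected HEK293 cells cultured overnight (18 h), dye-loaded for 2 h at 37 °C, exposed to compounds, and monitored by fluorescence for 3 min.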
Thyrotropin-releasing hormone receptor (Homo sapiens), sequence (P34981 whole entry, looked up): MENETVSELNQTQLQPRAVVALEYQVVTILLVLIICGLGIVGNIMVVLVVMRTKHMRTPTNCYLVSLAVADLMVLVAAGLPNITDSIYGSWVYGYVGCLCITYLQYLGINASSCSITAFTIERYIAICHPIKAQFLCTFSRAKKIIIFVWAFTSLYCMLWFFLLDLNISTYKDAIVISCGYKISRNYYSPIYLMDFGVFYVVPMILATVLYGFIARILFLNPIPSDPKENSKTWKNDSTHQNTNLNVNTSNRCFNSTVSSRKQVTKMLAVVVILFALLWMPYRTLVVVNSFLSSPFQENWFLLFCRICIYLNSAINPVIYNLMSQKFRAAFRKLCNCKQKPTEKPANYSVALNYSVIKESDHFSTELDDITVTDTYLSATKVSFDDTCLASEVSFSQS
(In general: qHTS replaces the single test concentration by a dilution series.)

Assay [2] is described as follows: Human pregnane X receptor (PXR) small molecule agonists, qHTS cell viability counter screen (AID 1346977). Also: nearly all actives have a fitted effect of over 50% in size. Also: potency is read from the fitted curve at half-maximal effect. The method in brief:
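Measures live-cell protease fluorescence (CellTiter-Fluor) in PXR-Luc HepG2 cells treated 24hr with compounds at 37C. Cells had 5hr to attach before pin transfer of DMSO solutions.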

The nature of assay [3]: Caspase-3/7 induction in CHO-K1 cells by small molecules, qHTS cell viability counter screen (AID 1346979). Also: nearly all actives have a fitted effect of over 35% in size. Also: potency is read from the fitted curve at half-maximal effect. The method in brief:
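In the same wells as the caspase read, viability of compound-treated wild-type CHO-K1 cells was assessed using CellTiter-Fluor, added after 16hr at 37C and measured by fluorescence following 1hr further incubation.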

Assay [4] in a line: Caspase-3/7 induction in CHO-K1 cells by small molecules, qHTS assay (AID 1346980). Also: nearly all actives have a fitted effect of over 15% in size. The method in brief: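 Wild-type cells were seeded at 1,500 per well and settled 5 hr at 37 C, 5% CO2, then exposed to DMSO-dissolved compounds for 17 hr. Caspase-Glo 3/7 reagent was added, and luminescence was read after 30min at room temperature.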
A short description of assay [5]: Caspase-3/7 induction in HepG2 cells by small molecules, qHTS cell viability counter screen (AID 1346981). Also: nearly all actives have a fitted effect of over 30% in size. Also: potency is read from the fitted curve at half-maximal effect. The method in brief: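 Wild-type HepG2 cells, 2,000/well, settled 5 hr at 37 C, 5% CO2 before compound addition. Viability read by CellTiter-Fluor fluorescence, reagent added after 16 hr compound exposure, then 1 hr at 37C, in the same wells as the caspase read.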

In assay [6] the target is Acetylcholinesterase (Homo sapiens) (UniProt P22303). The assay is described as follows: Acetylcholinesterase (AChE) small molecule antagonists: colormetric cell-based qHTS assay (AID 1347395; calls by dose curve; also: nearly all actives have a fitted effect of over 30% in size). The method in brief:
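Endogenous AChE of human neuroblastoma SH-SY5Y cells was measured with an Ellman-type DTNB/acetylthiocholine mix. Compound pretreatment lasted 30 min at 37 C; substrate reaction ran 90 min at 37 C.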

The target is the same in assay [7]. The assay is described as follows: Acetylcholinesterase (AChE) small molecule antagonists: enzyme-based qHTS assay (AID 1347397; calls by dose curve; also: nearly all actives have a fitted effect of over 55% in size). The settings on record: Potency: AChE enzyme activity inhibition. The method in brief: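 Recombinant human AChE, dispensed at 50 mU/mL, was preincubated with Tox21 10K compounds or DMSO vehicle for 30 min at room temperature. DTNB plus acetylthiocholine was then added, and thiocholine was measured colorimetrically after a further 10 min.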

Assay [8] has the same target. As to the kind of experiment: Acetylcholinesterase (AChE) small molecule antagonists: fluorescence cell-based qHTS assay (AID 1347398; calls by dose curve; also: nearly all actives have a fitted effect of over 50% in size). As to conditions: Potency: AChE activity. The method in brief:
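Human SH-SY5Y cells were plated overnight at 37 C, exposed to compound for 30 min at 37 C, 5% CO2, then given acetylthiocholine plus Thiolite Green for 40 min at room temperature; thiocholine fluorescence (Ex/Em 490/520 nm) reports endogenous AChE activity.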

Assay [9] shares this target. As to the kind of experiment: Acetylcholinesterase (AChE) small molecule antagonists: enzyme-based qHTS assay with human liver microsomes (AID 1347399; calls by dose curve; also: nearly all actives have a fitted effect of over 60% in size). As to conditions: Potency: qHTS inhibition. The method in brief: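 Recombinant human AChE (50 mU/mL in the enzyme mix) and human liver microsomes (0.25 mg/mL final) were preincubated with compound and NADPH (0.25 mg/mL final) for 30 min at 37 C. Acetylthiocholine/DTNB was then added; thiocholine was read colorimetrically after 10 min at room temperature.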

Assay [10] deals with Cytochrome P450 2D6 (Homo sapiens) (UniProt P10635). The assay is described as follows: Cytochrome P450 Family 2 Subfamily D Member 6 (CYP2D6) small molecule antagonists: luciferase reporter qHTS assay (AID 1671196). Also: series mostly up to about 120 µM; nearly all actives have a fitted effect of over 50% in size. The method in brief:
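Cell-free P450-Glo system: CYP2D6 with proluciferin substrate was pre-incubated with compound for 10 min, then reacted with NADPH regeneration for 1 h at room temperature. Luciferin product was detected after 20 min, and data were reported as relative luminescence units.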
(In general: Reporter assays use an easily measured gene product as a stand-in for the process of interest.)

For assay [11], the target named is Cytochrome P450 2C19 (Homo sapiens) (UniProt P33261). The assay is described as follows: Cytochrome P450 Family 2 Subfamily C Member 19 (CYP2C19) small molecule antagonists: luciferase reporter qHTS assay (AID 1671197). Also: nearly all actives have a fitted effect of over 65% in size. Also: potency is read from the fitted curve at half-maximal effect. The method in brief:
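P450-Glo CYP2C19 system: enzyme-substrate mix with compound 10 min at room temperature, then NADPH regeneration solution, 1 h at 37C. Proluciferin-to-luciferin conversion detected by luminescence after 20 min with detection reagent; ketoconazole as positive control.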

The target of assay [12] is Voltage-gated inwardly rectifying potassium channel KCNH2 (Homo sapiens) (UniProt Q12809). As to the kind of experiment: Human Ether-a-go-go-Related Gene (hERG) channel small molecule antagonists: fluorescence cell-based qHTS assay (AID 1671200).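 Also: hERG-expressing U2OS cells given a thallium stimulus after FluxOR II dye loading; series mostly up to about 77 µM; nearly all actives have a fitted effect of over 50% in size.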 The method in brief:
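Quantitative HTS in hERG-U2OS cells: thallium entry through the channel reports activity, read as continuous 480/540 nm fluorescence over 2 min after stimulus addition.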
(In general: The hERG channel carries a current that helps repolarise heart muscle cells.)

Assay [13] has as its target Cytochrome P450 3A4 (Homo sapiens) (UniProt P08684). The assay is described as follows: Cytochrome P450 Family 3 Subfamily A Member 4 (CYP3A4) small molecule antagonists: luciferase reporter qHTS assay (AID 1671201). Also: nearly all actives have a fitted effect of over 50% in size. Also: potency is read from the fitted curve at half-maximal effect. The method in brief: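 Inhibition of CYP3A4 is measured as loss of light: the enzyme converts a proluciferin substrate to luciferin, detected luminescently. Reaction ran 1 h at room temperature with NADPH regeneration after a 10 min compound preincubation.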

Assay [14] is described as follows: Caspase-3/7 induction in HepG2 cells by small molecules, qHTS assay (AID 1346978). Also: nearly all actives have a fitted effect of over 15% in size. The method in brief: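 Wild-type HepG2 cells (2,000/well) were settled 5 h at 37 C, 5% CO2, then exposed to compounds in DMSO for 17 h. Caspase-3/7 activity was read by luminescence 30 min after adding Caspase-Glo 3/7 reagent at room temperature.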
The target in assay [15] is Nuclear receptor subfamily 1 group I member 2 (Homo sapiens) (UniProt O75469). The assay is described as follows: Human pregnane X receptor (PXR) small molecule agonists, qHTS assay (AID 1346982). Also: nearly all actives have a fitted effect of over 35% in size. Also: potency is read from the fitted curve at half-maximal effect. The method in brief:
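PXR-Luc HepG2 reporter cells (CYP3A4-driven luciferase) in 5% charcoal-stripped FBS medium, plated 5 h before compound addition, then treated 24 h at 37C. Luciferase read by ONE-Glo luminescence after 30 min at room temperature.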

Assay [16] has as its target Cytochrome P450 2C9 (Homo sapiens) (UniProt P11712). The assay is described as follows: Cytochrome P450 Family 2 Subfamily C Member 9 (CYP2C9) small molecule antagonists: luciferase reporter qHTS assay (AID 1671198). Also: nearly all actives have a fitted effect of over 50% in size. Also: potency is read from the fitted curve at half-maximal effect. The method in brief:
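CYP2C9 activity was measured with a P450-Glo proluciferin substrate. Enzyme–substrate mix was held with compound for 10 min at room temperature, then NADPH regeneration solution was added for 1 h at 37C. Luciferin product was read as luminescence.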

The target of assay [17] is Nuclear receptor subfamily 1 group I member 2 (Rattus norvegicus) (UniProt Q9R1A7). As to the kind of experiment: Rat pregnane X receptor (rPXR) activation by small molecules, qHTS assay (AID 1346983). Also: nearly all actives have a fitted effect of over 20% in size. The settings on record: rPXR luciferase reporter cells, One-Glo luminescence, 24 h; max activation: stronger effect = higher value. The method in brief:
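Cell-based rPXR luciferase reporter assay, 2,000 cells per well, rested 5hr at 37 C before compound addition in DMSO, then 24 hr at 37 C. One-Glo reagent was added and luminescence read after 30 min at room temperature.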

The target of assay [18] is Nuclear receptor subfamily 1 group I member 2 (Homo sapiens) (UniProt O75469). The assay is described as follows: CYP3A4 induction through human pregnane X receptor (PXR) by small molecules, qHTS assay (AID 1346984). Also: nearly all actives have a fitted effect of over 40% in size. The method in brief:
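DPX-2 HepG2 cells carrying a PXR response element and CYP3A4-promoter luciferase construct, treated with compounds 24 hr at 37C. Then P450-Glo CYP3A4 Luciferin-IPA substrate (3uM final) for 3 hr at 37C, One-Glo added, luminescence read.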

For assay [19] the target is unchanged. The assay is described as follows: Human pregnane X receptor (PXR) activation by small molecules, qHTS assay (AID 1346985). Also: nearly all actives have a fitted effect of over 40% in size. The method in brief:
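DPX-2 cells (HepG2 co-transfected with a PXR response element and a CYP3A4-promoter luciferase construct) were seeded at 2,000 per well, rested 5 hr at 37C, then exposed to DMSO-dissolved compounds for 24 hr. Activation was read as luciferase luminescence.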

For assay [20], the target named is Cytochrome P450 1A2 (Homo sapiens) (UniProt P05177). The assay is described as follows: Cytochrome P450 Family 1 Subfamily A Member 2 (CYP1A2) small molecule antagonists: luciferase reporter qHTS assay (AID 1671199). Also: nearly all actives have a fitted effect of over 50% in size. Also: potency is read from the fitted curve at half-maximal effect. The method in brief:
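P450-Glo CYP1A2 enzyme–proluciferin substrate mix with compound 10 min at room temperature, then NADPH regeneration 1 h at room temperature. Luciferin detection reagent added, luminescence read after 20 min; furafylline positive control.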
% is scaled to controls: 0 for no effect and ±100 for the full control effect.

Cytochrome P450 2D6 (Homo sapiens), sequence (P10635 whole entry, looked up): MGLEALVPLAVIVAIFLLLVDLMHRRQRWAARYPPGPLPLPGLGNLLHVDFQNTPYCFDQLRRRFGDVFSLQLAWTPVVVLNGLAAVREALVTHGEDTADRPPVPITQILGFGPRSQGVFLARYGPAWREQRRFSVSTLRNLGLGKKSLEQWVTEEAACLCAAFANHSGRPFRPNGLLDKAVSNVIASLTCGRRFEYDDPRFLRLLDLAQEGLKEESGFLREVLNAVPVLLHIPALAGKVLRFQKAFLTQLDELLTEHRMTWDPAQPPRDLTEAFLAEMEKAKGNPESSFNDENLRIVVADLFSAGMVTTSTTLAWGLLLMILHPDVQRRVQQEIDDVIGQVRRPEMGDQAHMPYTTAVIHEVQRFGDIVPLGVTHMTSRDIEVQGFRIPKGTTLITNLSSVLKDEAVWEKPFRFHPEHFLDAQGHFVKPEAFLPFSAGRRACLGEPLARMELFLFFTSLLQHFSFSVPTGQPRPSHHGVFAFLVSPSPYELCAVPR
Voltage-gated inwardly rectifying potassium channel KCNH2 (Homo sapiens), sequence (Q12809 whole entry, looked up): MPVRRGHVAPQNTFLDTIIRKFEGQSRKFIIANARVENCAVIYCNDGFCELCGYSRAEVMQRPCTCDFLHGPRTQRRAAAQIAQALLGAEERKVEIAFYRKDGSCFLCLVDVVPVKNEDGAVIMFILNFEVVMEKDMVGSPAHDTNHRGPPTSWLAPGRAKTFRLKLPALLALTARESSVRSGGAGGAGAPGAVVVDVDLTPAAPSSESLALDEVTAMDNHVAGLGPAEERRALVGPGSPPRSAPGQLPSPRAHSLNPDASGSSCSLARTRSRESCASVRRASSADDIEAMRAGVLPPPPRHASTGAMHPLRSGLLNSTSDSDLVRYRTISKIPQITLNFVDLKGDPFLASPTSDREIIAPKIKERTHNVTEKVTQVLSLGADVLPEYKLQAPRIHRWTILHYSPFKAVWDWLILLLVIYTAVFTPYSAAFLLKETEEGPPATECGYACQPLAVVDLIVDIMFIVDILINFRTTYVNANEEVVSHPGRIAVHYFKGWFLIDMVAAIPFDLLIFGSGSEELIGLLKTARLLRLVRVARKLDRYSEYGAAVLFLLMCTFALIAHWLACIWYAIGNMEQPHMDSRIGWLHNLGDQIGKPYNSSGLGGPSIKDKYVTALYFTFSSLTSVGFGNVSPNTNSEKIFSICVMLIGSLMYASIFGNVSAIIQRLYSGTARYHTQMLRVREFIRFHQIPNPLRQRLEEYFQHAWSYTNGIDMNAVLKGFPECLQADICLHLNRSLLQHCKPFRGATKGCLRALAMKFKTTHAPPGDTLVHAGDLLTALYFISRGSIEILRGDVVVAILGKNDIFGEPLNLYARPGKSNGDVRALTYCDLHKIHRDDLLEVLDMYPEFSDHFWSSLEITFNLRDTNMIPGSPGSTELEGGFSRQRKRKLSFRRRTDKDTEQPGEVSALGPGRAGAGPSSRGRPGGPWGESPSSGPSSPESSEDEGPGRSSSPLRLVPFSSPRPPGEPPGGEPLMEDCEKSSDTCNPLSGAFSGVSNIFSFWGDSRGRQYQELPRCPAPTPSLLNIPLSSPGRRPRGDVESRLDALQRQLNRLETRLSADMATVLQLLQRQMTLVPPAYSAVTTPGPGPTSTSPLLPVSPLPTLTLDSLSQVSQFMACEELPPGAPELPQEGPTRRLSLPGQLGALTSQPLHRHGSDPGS
Cytochrome P450 3A4 (Homo sapiens), sequence (P08684 whole entry, looked up): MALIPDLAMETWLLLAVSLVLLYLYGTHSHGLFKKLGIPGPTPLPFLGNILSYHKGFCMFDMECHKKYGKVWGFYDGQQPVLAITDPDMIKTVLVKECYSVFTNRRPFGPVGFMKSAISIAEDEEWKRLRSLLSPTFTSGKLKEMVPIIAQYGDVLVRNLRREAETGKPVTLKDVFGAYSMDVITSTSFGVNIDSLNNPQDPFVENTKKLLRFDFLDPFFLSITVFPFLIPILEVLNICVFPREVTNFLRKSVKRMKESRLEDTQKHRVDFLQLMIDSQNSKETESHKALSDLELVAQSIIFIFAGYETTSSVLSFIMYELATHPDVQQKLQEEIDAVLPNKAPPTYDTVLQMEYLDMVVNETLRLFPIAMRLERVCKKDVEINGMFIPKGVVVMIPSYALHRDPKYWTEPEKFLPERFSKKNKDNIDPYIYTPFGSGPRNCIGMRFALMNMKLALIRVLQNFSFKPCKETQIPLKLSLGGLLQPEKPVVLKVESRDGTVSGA
Cytochrome P450 2C19 (Homo sapiens), sequence (P33261 whole entry, looked up): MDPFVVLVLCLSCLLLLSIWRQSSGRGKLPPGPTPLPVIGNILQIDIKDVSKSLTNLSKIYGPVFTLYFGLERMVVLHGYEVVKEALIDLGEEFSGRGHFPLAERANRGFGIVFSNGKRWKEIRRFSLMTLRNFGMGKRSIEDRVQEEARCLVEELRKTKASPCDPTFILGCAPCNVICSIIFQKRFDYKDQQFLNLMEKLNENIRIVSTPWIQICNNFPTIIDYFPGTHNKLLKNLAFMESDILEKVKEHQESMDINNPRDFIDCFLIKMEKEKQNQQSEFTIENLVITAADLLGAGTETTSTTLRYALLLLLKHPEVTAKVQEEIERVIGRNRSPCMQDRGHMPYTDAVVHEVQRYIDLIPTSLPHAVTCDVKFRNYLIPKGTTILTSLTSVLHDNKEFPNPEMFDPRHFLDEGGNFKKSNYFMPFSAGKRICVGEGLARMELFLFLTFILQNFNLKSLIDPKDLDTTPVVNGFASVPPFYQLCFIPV
Cytochrome P450 1A2 (Homo sapiens), sequence (P05177 whole entry, looked up): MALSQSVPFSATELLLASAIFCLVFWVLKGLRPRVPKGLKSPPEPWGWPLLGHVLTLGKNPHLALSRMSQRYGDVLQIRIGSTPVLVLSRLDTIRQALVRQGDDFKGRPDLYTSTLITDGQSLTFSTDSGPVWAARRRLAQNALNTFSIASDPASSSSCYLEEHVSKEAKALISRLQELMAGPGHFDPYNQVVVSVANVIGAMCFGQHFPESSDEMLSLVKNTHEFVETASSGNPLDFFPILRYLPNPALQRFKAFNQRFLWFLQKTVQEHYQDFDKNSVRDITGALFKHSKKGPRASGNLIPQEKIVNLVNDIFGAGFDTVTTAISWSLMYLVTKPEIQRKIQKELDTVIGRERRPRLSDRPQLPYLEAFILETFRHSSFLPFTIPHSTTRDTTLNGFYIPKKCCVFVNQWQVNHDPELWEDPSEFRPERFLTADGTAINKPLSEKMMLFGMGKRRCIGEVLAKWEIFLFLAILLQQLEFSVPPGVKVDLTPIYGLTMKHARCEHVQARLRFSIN
Nuclear receptor subfamily 1 group I member 2 (Homo sapiens), sequence (O75469 whole entry, looked up): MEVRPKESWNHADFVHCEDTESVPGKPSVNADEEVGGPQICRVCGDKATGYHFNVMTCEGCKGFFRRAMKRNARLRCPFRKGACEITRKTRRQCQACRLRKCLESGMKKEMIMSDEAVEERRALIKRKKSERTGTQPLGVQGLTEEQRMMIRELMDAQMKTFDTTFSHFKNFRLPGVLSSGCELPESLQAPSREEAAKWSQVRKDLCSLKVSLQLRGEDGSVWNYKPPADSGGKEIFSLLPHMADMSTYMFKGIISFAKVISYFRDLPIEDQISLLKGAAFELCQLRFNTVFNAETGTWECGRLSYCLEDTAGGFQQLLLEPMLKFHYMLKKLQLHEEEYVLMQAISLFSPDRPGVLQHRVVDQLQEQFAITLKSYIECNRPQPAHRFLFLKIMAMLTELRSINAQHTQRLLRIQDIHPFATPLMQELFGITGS
Acetylcholinesterase (Homo sapiens), sequence (P22303 whole entry, looked up): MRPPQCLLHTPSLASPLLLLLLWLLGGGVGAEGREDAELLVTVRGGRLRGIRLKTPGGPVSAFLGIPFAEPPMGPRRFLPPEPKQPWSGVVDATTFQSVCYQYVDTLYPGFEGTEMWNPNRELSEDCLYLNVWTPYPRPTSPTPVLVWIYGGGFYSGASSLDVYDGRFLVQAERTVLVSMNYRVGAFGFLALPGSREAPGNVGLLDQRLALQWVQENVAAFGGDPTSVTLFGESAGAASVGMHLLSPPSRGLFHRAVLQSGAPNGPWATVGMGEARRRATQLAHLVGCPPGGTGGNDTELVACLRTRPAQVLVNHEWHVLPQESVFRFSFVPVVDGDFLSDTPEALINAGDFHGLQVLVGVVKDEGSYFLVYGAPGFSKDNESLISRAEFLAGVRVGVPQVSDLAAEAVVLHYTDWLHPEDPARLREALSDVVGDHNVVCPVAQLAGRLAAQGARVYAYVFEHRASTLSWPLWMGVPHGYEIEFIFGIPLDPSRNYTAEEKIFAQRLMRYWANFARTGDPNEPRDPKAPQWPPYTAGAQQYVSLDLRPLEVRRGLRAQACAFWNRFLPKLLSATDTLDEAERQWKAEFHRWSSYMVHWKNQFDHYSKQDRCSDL

In the case of `CC(C)(Cl)[N+](=O)[O-]`, the Potency result in assay [1], in assay [2], in assay [3], in [4], in assay [5] and in assay [6] was “inactive” throughout. Besides, the Potency result in assay [7], in assay [8], in [9], in assay [10], in assay [12] and in [13] was “inactive” in each case. In assay [11], the Potency was 89.8 µM (active).
For the compound `Brc1ccccc1`, the Potency result in assay [1], in [2], in assay [14], in assay [5], in assay [15] and in assay [6] was “inactive” in each case. The Potency result in assay [7], in [8], in assay [9], in assay [10], in assay [16] and in assay [13] was “inactive” in each case.
In the case of `ClC=C(Cl)Cl`, the Potency result in assay [1], in assay [2], in [3], in assay [4], in assay [5] and in [15] was “inactive” in each case. Also, the Potency result in [18], in assay [19], in assay [6], in [7], in assay [8] and in assay [9] was “inactive” throughout. Besides, the Potency entry in assay [10], in [11], in [16], in assay [20], in assay [12] and in [13] was “inactive” in each case. Moreover, in assay [17], the max activation was -0.508%.
`CC1(C)[C@H](C=C(Cl)Cl)[C@@H]1C(=O)O[C@@H](C#N)c1cccc(Oc2ccccc2)c1`: the Potency entry in assay [1], in assay [2], in assay [4], in assay [5], in [6] and in assay [7] was “inactive” in each case. For the same compound, the Potency result in assay [8], in assay [9], in assay [20], in assay [12] and in [13] was “inactive” in each case. The Potency was 4.33 µM (active) in assay [15], 7.96 µM (active) in assay [11] and 3.56 µM (active) in [16].
For `C=CCOC(C)=O`, the Potency result in [1], in assay [2], in assay [4], in [5], in assay [15] and in assay [6] was “inactive” throughout. Moreover, the Potency result in [7], in assay [8], in assay [9], in assay [10], in assay [12] and in [13] was “inactive” each time. Also, the Potency in assay [11] was 70 µM (active); in [16], 55.6 µM (active).
For `c1cc2ccc3cccc4ccc(c1)c2c34`, the Potency result in assay [1], in [2], in [4], in assay [6], in assay [7] and in [8] was “inactive” throughout. The Potency result in assay [9] is “inactive”. Further, the Potency was 25.5 µM (active) in assay [15], 16.7 µM (active) in [11], 74.4 µM (active) in assay [16] and 0.564 µM (active) in [20].
As for `CC(C)(C)c1cc([N+](=O)[O-])cc([N+](=O)[O-])c1O`, the Potency was 6.84 µM (active) in [2]; 17.2 µM (active) in [3]; 21.6 µM (active) in assay [5]; 19.3 µM (active) in [15]; 56.2 µM (active) in [11]; 17.8 µM (active) in assay [16]. Also, in assay [20], the Potency is 56.2 µM (active). Moreover, the Potency entry in assay [14], in assay [4], in assay [6], in assay [7], in assay [8] and in assay [9] was “inactive” throughout. In addition, the Potency entry in assay [10], in [12] and in assay [13] was “inactive” each time.
As to `O=C(OC1CCCCC1)c1ccccc1C(=O)OC1CCCCC1`, the Potency result in assay [1], in assay [4], in [6], in assay [7], in assay [8] and in assay [9] was “inactive” in each case. For the same compound, in assay [10], the Potency result is “inactive”. For the same compound, the Potency was 5.74 µM (active) in assay [15]; 33.4 µM (active) in assay [11]; 26.5 µM (active) in [16]; 37.5 µM (active) in [20]; 11.9 µM (active) in assay [13].
